From PubChem BioAssay
MEX-5 binding: C. elegans MEX-5 TCR-2 RNA binding activity; MEX-5/FITC-TCR2 RNA binding, fluorescence polarization; hits give low values; AID 1832; actives 0.38% (n = 300,000); activity score (negative = inhibition of binding), % at 10 µM;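 active = inhibition past about -25% in most replicates, and total fluorescence under double the plate's negative control median, limit read from the data; inconclusive = replicates evenly split on the limit, or fluorescence at least double controls; inactive = too little inhibition in most replicates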;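 also: 0% = DMSO and -100% = 5 µM competing unlabeled TCR2 RNA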
Target sequence (Q9XUB2 whole entry, looked up): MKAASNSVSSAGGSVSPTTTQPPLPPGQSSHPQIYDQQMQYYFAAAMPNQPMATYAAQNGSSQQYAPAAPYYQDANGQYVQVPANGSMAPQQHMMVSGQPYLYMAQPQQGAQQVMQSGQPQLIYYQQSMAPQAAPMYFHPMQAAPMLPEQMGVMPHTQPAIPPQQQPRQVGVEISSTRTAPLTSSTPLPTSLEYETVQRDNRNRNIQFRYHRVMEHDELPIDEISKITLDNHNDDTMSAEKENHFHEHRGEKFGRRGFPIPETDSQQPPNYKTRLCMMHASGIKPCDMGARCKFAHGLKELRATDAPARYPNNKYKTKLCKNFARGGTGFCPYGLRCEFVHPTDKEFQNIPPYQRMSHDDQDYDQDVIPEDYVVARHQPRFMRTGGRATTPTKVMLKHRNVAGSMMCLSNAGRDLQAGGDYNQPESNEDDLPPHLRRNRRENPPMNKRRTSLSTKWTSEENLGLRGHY
eLon inh: inhibitors of E. coli Lon protease; P0A9M0; purified E. coli Lon protease, fluorescence polarization; inhibition, % at 7.94 µM; actives 0.42% (n = 360,000); in the data active = inhibition above about 13%, passing the limit was not always enough;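 also: 0% = enzyme with probe and DMSO and 100% = no enzyme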
GLD-1 RNA inh: GLD-1-TGE RNA interaction inhibition (C. elegans) | purified GLD-1 + fluorescein TGE RNA, fluorescence polarization | inhibition, % at 5.96 µM | actives 0.44% (n = 320,000) | AID 2280;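 active = percent inhibition above a per-plate cutoff, the plate mean of test compounds plus 3 SD, cut at about 30% in these data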;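 also: 0% = DMSO wells with GLD-1 and probe and 100% = wells lacking GLD-1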
EBV gp42 block: EBV gp42 inhibition. Q1HVG2. Fluorescence polarization binding assay, mP read-out. inhibition, % (tested at 21.74 µM). actives 0.42% (n = 220,000). AID 1085; in the data active = inhibition above about 50%
Bcl-xL primary: inhibitors of human Bcl-xL. GST-Bcl-xL / FITC-Bim BH3 peptide fluorescence polarization. AID 2129. inhibition, % at 10.9 µM. actives 0.7% (n = 320,000). Q07817;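 active = inhibition above the mean of all tested compounds plus 3 SD, cutoff set per campaign, cut at about 30% in these data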;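 also: 0% = DMSO wells and 100% = unlabeled Bim-BH3 peptide competitor; inhibitors lower millipolarization by displacing the labeled peptide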
The depositor's hits bear a star. Only some compounds are listed: those with a hit (about 1.3% of all), similar ones and a draw of the others.

How did Cc1c(C#N)c2ncnc(-c3ccccc3)c2n1-c1ccccc1 do in these assays?
MEX-5 binding: 1; eLon inh: 6; GLD-1 RNA inh: 7; EBV gp42 block: 60*; Bcl-xL primary: 7

How did Cc1ccc2cc(C=C(C#N)C#N)c(N3CCCCC3)nc2c1 do in these assays?
MEX-5 binding: -2; eLon inh: 4; GLD-1 RNA inh: -3; EBV gp42 block: 117*; Bcl-xL primary: 0

What do the screens show for `CC(=O)c1sc2nc(-c3cccs3)ccc2c1N`?
MEX-5 binding: -10; eLon inh: -8; GLD-1 RNA inh: -2; EBV gp42 block: 35; Bcl-xL primary: -1

What do the screens show for `COc1ccc(/C=C/C(=O)OCC(=O)Nc2cc(C(F)(F)F)ccc2Cl)cc1`?
MEX-5 binding: 0; eLon inh: -10; GLD-1 RNA inh: 1; EBV gp42 block: -4; Bcl-xL primary: 1

How did CC1(C(=O)NS(=O)(=O)c2ccc(Cl)cc2)CCN1C(=O)C/C=C/c1ccccc1 (stereo unspecified) do in these assays?
eLon inh: -5

What do the screens show for `O=C(NCCc1cccnc1)c1cc(COc2ccc(F)cc2Cl)on1`?
MEX-5 binding: -2; eLon inh: -12; GLD-1 RNA inh: -9; Bcl-xL primary: 5

How did Cc1cc2cc(C(c3nnnn3Cc3ccccc3)N3CCc4ccccc43)c(=O)[nH]c2cc1C (stereo unspecified) do in these assays?
MEX-5 binding: -3; eLon inh: -1; GLD-1 RNA inh: 9; EBV gp42 block: -22; Bcl-xL primary: 31*

Results for CC(C)N(C(=O)C[n+]1ccc(/C=N/O)cc1)C(C)C ?
MEX-5 binding: 0; eLon inh: -276; GLD-1 RNA inh: 6; EBV gp42 block: 77*; Bcl-xL primary: 1

How did COC(=O)c1ccc(N=Cc2c(C(F)(F)F)[nH]n(C)c2=O)cc1 do in these assays?
MEX-5 binding: 1; eLon inh: 5; GLD-1 RNA inh: 0; EBV gp42 block: -4; Bcl-xL primary: 1

How did O=C(NC1CC1)C1=C[C@@H](c2c[nH]c3ccccc23)C[C@@H](OCc2ccc(CO)cc2)O1 do in these assays?
MEX-5 binding: 3; eLon inh: -17; GLD-1 RNA inh: -15; EBV gp42 block: 6; Bcl-xL primary: 39*

How did O=c1cc(O)c2sc3nc(-c4cccnc4)cc(C(F)(F)F)c3c2[nH]1 do in these assays?
MEX-5 binding: -10; eLon inh: -9; GLD-1 RNA inh: 13; EBV gp42 block: 42; Bcl-xL primary: 40*

How did Cc1ccc(-n2c(N)c(C(=O)Nc3c(C)n(C)n(-c4ccccc4)c3=O)c3nc4ccccc4nc32)cc1 do in these assays?
MEX-5 binding: 0; eLon inh: -4; GLD-1 RNA inh: 6; EBV gp42 block: 21; Bcl-xL primary: -6

How did CCC(C)(C)NC(=O)C(c1cccn1C)N(C(=O)Cn1nnc2ccccc21)c1ccc(OC)cc1 (stereo unspecified) do in these assays?
MEX-5 binding: -29*; eLon inh: 0; GLD-1 RNA inh: 8; EBV gp42 block: -7; Bcl-xL primary: 9

Results for CC1=CC(=C2N=C(c3ccccc3)OC2=O)C=C(C)O1 ?
MEX-5 binding: -35*; eLon inh: 39*; GLD-1 RNA inh: 2; EBV gp42 block: -55; Bcl-xL primary: 11

What do the screens show for `O=C1NC(=O)/C(=C/c2ccc(-c3cc(C(=O)O)ccc3Cl)o2)S1`?
MEX-5 binding: -9; eLon inh: -10; GLD-1 RNA inh: 3; Bcl-xL primary: 21

What do the screens show for `C=CCn1c(O)c(CN2CCN(Cc3ccccc3)CC2)c(C)c(C#N)c1=O`?
MEX-5 binding: -5; eLon inh: 9; GLD-1 RNA inh: 23; EBV gp42 block: -12; Bcl-xL primary: 29

What do the screens show for `CCC(=NCc1ccccc1)C1=C(O)C(C(=O)OC)C(C)(C)CC1=O` (stereo unspecified)?
MEX-5 binding: -1; eLon inh: 1; GLD-1 RNA inh: 2; EBV gp42 block: -3; Bcl-xL primary: 4

What do the screens show for `O=S(=O)([N-]c1nc2ccccc2nc1-[n+]1ccc(CCCc2ccccc2)cc1)c1cccs1`?
MEX-5 binding: -29*; eLon inh: 14; GLD-1 RNA inh: 17; EBV gp42 block: 36; Bcl-xL primary: 30

How did C=CCN(C(=O)c1csnn1)C(C(=O)NC1CCCC1)c1ccccc1F (stereo unspecified) do in these assays?
MEX-5 binding: -2; eLon inh: -9; GLD-1 RNA inh: 2; Bcl-xL primary: 2

Results for Cc1nc(NC(=O)c2cccnc2Cl)sc1C ?
MEX-5 binding: 4; eLon inh: 2; GLD-1 RNA inh: -4; Bcl-xL primary: -1

How did OC(Cn1cnnc1)c1ccccc1 (stereo unspecified) do in these assays?
MEX-5 binding: 0; eLon inh: 2; GLD-1 RNA inh: 0; Bcl-xL primary: 2

What do the screens show for `COc1ccc(-n2c(C)cc(/C=C3\SC(=S)N(Cc4ccco4)C3=O)c2C)cc1`?
MEX-5 binding: -28*; eLon inh: -207; GLD-1 RNA inh: 30; EBV gp42 block: 80*; Bcl-xL primary: -2
